HT1080 IDH1KD tx – qHTS for induction of synthetic lethality in tumor cells producing 2HG: qHTS for the HT-1080-IDH1KD cell line. HT-1080 IDH1 knockdown viability, ATP luminescence, 48 h. Potency, µM (doses to about 46.1 µM), most hits filed as cytotoxic. 360,000 compounds, 2% hits
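Using the IDH1-knockdown HT-1080 line run in the same batch and compound series as the NT line, viability after 48 h at 37 °C was determined by CellTiter-Glo luminescence and expressed as % activity.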
DT40 TDP1 CPT – qHTS for Inhibitors of human tyrosyl-DNA phosphodiesterase 1 (TDP1): qHTS in cells in presence of CPT. Potency, µM (titrated, usually from 46.2 µM), hits mostly inhibitors. 420,000 compounds, 12% hits. AID 686979, 2013. chicken DT40 Tdp1-/-;hTDP1 cells + 20 nM CPT, ATP luminescence, 48 h; further: nearly all actives have a fitted effect of over 55% in size
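Chicken DT40 Tdp1-/- cells stably complemented with human TDP1 were seeded at 400 cells/well in medium containing 20 nM camptothecin, exposed to pin-transferred compounds, and grown at 37 °C for at least 48 hr. Viability was read as ATP luminescence.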
HT1080NT lethal – qHTS for induction of synthetic lethality in tumor cells producing 2HG: qHTS for the HT-1080-NT fibrosarcoma cell line; 360,000 compounds, 1.6% hits; HT-1080-NT fibrosarcoma viability, CellTiter-Glo ATP luminescence, 48 h; AID 686970, 2013; Potency, µM (doses to about 46.1 µM), hits mostly cytotoxic;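 further: NT is the 2HG producing partner of a matched IDH1 knockdown line; nearly all actives have a fitted effect of over 55% in size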
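Fibrosarcoma NT cells, 750 per well in 5% FBS RPMI, were exposed to compound for 48 hours. Viability: CellTiter-Glo luminescence.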
IL1B secr inh – qHTS for Inhibitors of Inflammasome Signaling: IL-1-beta AlphaLISA Primary Screen; activity change, % at 57.5 µM; AID 743279, 2014; 360,000 compounds, 4.7% hits; THP-1 LPS/ATP IL-1B secretion, AlphaLISA, 16 h; active compounds read low; in the data active means activity change below about -50%; inconclusive means mostly about -30% to -49%
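Secreted IL-1B measured by AlphaLISA bead assay after 16 h compound exposure of THP-1 cells; compounds (final up to 57.5 uM) added 1 h before LPS (250 ng/mL) and ATP (1.25 mM) stimulation; lower signal means less secretion.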
DT40 TDP1 no CPT – qHTS for Inhibitors of human tyrosyl-DNA phosphodiesterase 1 (TDP1): qHTS in cells in absence of CPT; DT40 Tdp1-/- hTDP1 cells, no CPT, ATP luminescence, 48 h; Potency, µM (series often up to 46.2 µM), most hits filed as inhibitors; 420,000 compounds, 15% hits; AID 686978, 2013; further: nearly all actives have a fitted effect of over 55% in size
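No-CPT arm: Tdp1-/-;hTDP1 DT40 cells (400/well) plus compounds, incubated ≥48 hr at 37 °C. Readout CellTiter-Glo luminescence.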
Large screens that a line does not name were inactive. Most compounds without a hit are left out; they make up all but 19% or so of the library. Unless noted, the call rests on the fitted dose curve; in most records, active means well fitted curve in the direction sought with a large enough effect; inconclusive means small, poorly fitted or top-dose-only effect, or another doubt; inactive means no such curve, though single readings can be large; an effect the other way counts as inactive or inconclusive.

Cc1ccc2cc(CN(Cc3ccco3)C(=S)NCC3CCCO3)c(=O)[nH]c2c1 (stereo not drawn)	DT40 TDP1 CPT inconclusive, DT40 TDP1 no CPT 21µM
CCOC(=O)C1CCCN(S(=O)(=O)c2ccc(S(=O)(=O)N(CC)CC)cc2)C1 (stereo not drawn)	DT40 TDP1 CPT 2.9µM, DT40 TDP1 no CPT 1.5µM
COc1ccccc1CCNC(=O)CN1C(=O)c2ccccc2S1(=O)=O	none
O=C(NC1CCCc2c1cnn2-c1cc(F)cc(F)c1)c1ccccn1 (stereo not drawn)	DT40 TDP1 CPT inconclusive
CCOc1ccc(CCNC(=O)c2ccc(CS(=O)(=O)Cc3ccccc3Cl)o2)cc1OCC	DT40 TDP1 CPT 16µM, DT40 TDP1 no CPT 23µM (no result: HT1080 IDH1KD tx, HT1080NT lethal, IL1B secr inh)
O=C(Cn1nnc(-c2ccc(CN3CCOCC3)cc2)n1)Nc1nc(-c2ccccc2)cs1	DT40 TDP1 CPT inconclusive, HT1080NT lethal inconclusive, DT40 TDP1 no CPT 21µM
O=C1c2ccccc2N2C(=O)c3ccccc3C2N1Cc1ccco1 (stereo not drawn)	DT40 TDP1 CPT 23µM, IL1B secr inh inconclusive, DT40 TDP1 no CPT 18µM
COc1ccc(C(CC(=O)c2ccccc2)CC(=O)c2ccccc2)cc1	DT40 TDP1 CPT inconclusive, DT40 TDP1 no CPT inconclusive
N#Cc1ccccc1NC(=O)C1CCCO1 (stereo not drawn)	none
O=C(C1CC(=O)N(c2ccccc2)C1)N1CCN(c2ccc(F)cc2)CC1 (stereo not drawn)	none
COc1cc(CN2C[C@@H](CO)O[C@@H](n3cnc4c(NCCN(C)C)ncnc43)C2)cc(OC)c1OC	HT1080NT lethal inconclusive
COc1ccc(/C(C)=N/NC(=O)Cc2ccc(Cl)cc2)cc1	none
O=C(NCc1ccc(F)cc1)C(=O)NCC1CCCN1S(=O)(=O)c1ccccc1 (stereo not drawn)	DT40 TDP1 no CPT inconclusive
OC(c1ccccc1)c1ncc(-c2ccc(Cl)cc2)[nH]1 (stereo not drawn)	none
Cc1nc(/C(N)=N/OC(=O)c2c(-c3ccccc3Cl)noc2C)cs1	HT1080 IDH1KD tx inconclusive, HT1080NT lethal inconclusive, IL1B secr inh -89, DT40 TDP1 no CPT inconclusive
CCOC(=O)C1CCN(S(=O)(=O)c2ccc(NC(=O)OC)cc2)CC1	none
Nc1nonc1-c1nc2ccccc2n1CC(=O)Nc1ccc(F)cc1	DT40 TDP1 CPT 15µM, DT40 TDP1 no CPT 9.2µM (no result: HT1080 IDH1KD tx, HT1080NT lethal, IL1B secr inh)
COc1ccc(N(C(=O)COc2ccccc2)C2C=CS(=O)(=O)C2)cc1 (stereo not drawn)	none
CCOC(=O)CNC(=S)n1ncnc1N	DT40 TDP1 CPT 16µM, DT40 TDP1 no CPT inconclusive
COc1ccc(S(=O)(=O)NCC(c2cccnc2)N2CCN(C)CC2)cc1OC (stereo not drawn)	none
C1=C(c2ccco2)N2CCN=C2S1	none
CCCCCNC1=CC(=O)CC(c2ccccc2)C1 (stereo not drawn)	DT40 TDP1 CPT inconclusive, HT1080NT lethal inconclusive, DT40 TDP1 no CPT 18µM
COc1cc(NC(=O)c2ccc(-c3cccc(F)c3)o2)ccc1NC(=O)c1ccccc1Cl	DT40 TDP1 CPT 18µM, DT40 TDP1 no CPT 18µM
CC(C(=O)Nc1ccc(S(=O)(=O)N2CCCC2)cc1)N1CCN(c2ccccc2O)CC1 (stereo not drawn)	DT40 TDP1 CPT inconclusive, DT40 TDP1 no CPT 23µM
CSc1ccc(CCNC(=O)c2cc3n(n2)CCCN(Cc2ccc(C)cc2)C3=O)cc1	DT40 TDP1 CPT 5.8µM, DT40 TDP1 no CPT inconclusive (no result: HT1080 IDH1KD tx, HT1080NT lethal, IL1B secr inh)
Cc1nnc(NC(=O)CSc2nc(CC(C)C)nc3c2c(=O)n(C)c(=O)n3C)s1	DT40 TDP1 CPT 16µM, DT40 TDP1 no CPT 10µM
CCOC(=O)c1ccc(P(=O)(c2ccccc2)c2ccccc2)cc1	DT40 TDP1 CPT inconclusive, DT40 TDP1 no CPT 23µM
COc1cc(CC(=O)OCC(=O)c2ccc[nH]2)cc(OC)c1OC	DT40 TDP1 CPT inconclusive
COc1cccc(CNC(=O)C(NS(=O)(=O)c2ccc3c(c2)oc(=O)n3C)C(C)C)c1 (stereo not drawn)	none (no result: HT1080 IDH1KD tx, HT1080NT lethal, IL1B secr inh)
Cc1ccc(CCNC(=O)c2c3c(nc4ccccc24)C(=O)N(C2CCCCC2)C3)cc1	DT40 TDP1 CPT 21µM, DT40 TDP1 no CPT 10µM (no result: HT1080 IDH1KD tx, HT1080NT lethal, IL1B secr inh)
CCOC(=O)N1CCN(C(=O)C[C@@H]2C[C@@]3(C(=O)OCC)CCCC=C3N(Cc3ccc4c(c3)OCO4)C2=O)CC1	DT40 TDP1 CPT inconclusive, DT40 TDP1 no CPT inconclusive
CCOc1ccccc1NC(=O)NCCC1=CCCCC1	HT1080 IDH1KD tx inconclusive
CCn1cnc2c(=O)oc3ccc(S(=O)(=O)N4CCN(c5cc(C)ccc5C)CC4)cc3c21	none (no result: HT1080 IDH1KD tx, HT1080NT lethal, IL1B secr inh)
CCCCC(=O)NCc1ccc(Cl)cc1	none
O=C(CN1C(=O)NC2(CCCC2)C1=O)N1CCN(c2ccccc2O)CC1	none
C=C1C=C(C(F)F)n2ncc(C(=O)N3CCCCC3)c2N1	none (no result: HT1080 IDH1KD tx, HT1080NT lethal, IL1B secr inh)
O=C(Nc1ccccn1)c1ccc(Cl)c(S(=O)(=O)N2CCOCC2)c1	none
CCOC(=O)[C@]12CCCC=C1N(Cc1ccc3c(c1)OCO3)C(=O)[C@H](CC(=O)NCc1cccc3ccccc13)C2	DT40 TDP1 CPT inconclusive, HT1080NT lethal inconclusive, DT40 TDP1 no CPT inconclusive
Cc1ccc(NC(=O)NC(=O)CN2CCCC2c2ccc3c(c2)OCCO3)cc1C (stereo not drawn)	DT40 TDP1 CPT 29µM, DT40 TDP1 no CPT inconclusive
CC1C(=O)N(Cc2cn(Cc3ccco3)nn2)CCS(=O)(=O)N1Cc1ccc(-c2ccncc2)cc1 (stereo not drawn)	DT40 TDP1 CPT inconclusive, DT40 TDP1 no CPT 21µM
CCOc1nc(NC2CCCC2)nc(N2CCC(C)CC2)n1	DT40 TDP1 CPT inconclusive, DT40 TDP1 no CPT inconclusive
Cc1cccc(OCC(=O)Nc2ccc3nc(Nc4cccc(C(F)(F)F)c4)cc(C)c3c2)c1	DT40 TDP1 CPT 21µM, DT40 TDP1 no CPT 13µM (no result: HT1080 IDH1KD tx, HT1080NT lethal, IL1B secr inh)

Source: PubChem (National Center for Advancing Translational Sciences (NCATS))
